Activity calls are given as the source filed them. Rule for the calls: active = hit-call score of the fitted dose curve at least 0.9, where 1 is the maximum; inactive = score below 0.9.

Read-out in this assay: Cytochrome P450 (CYP2B6), CYP2B6 (gene 1555)
The experiment in a line: LTEA_HepaRG_CYP2B6: Life Technologies and Expression Analysis (LTEA) Assay for Cytochrome P450 (CYP2B6) using HepaRG (AID 2283481). Conditions: mRNA level, 48 h; actives raise or lower the signal. The procedure: LTEA_HepaRG is a cell based, multiplexed-readout assay that uses HepaRG, a human liver cell line, with measurements taken at 48 hours after chemical dosing on a 96-well plate.LTEA_HepaRG_CYP2B6 is one of 102 assay component(s) measured in the LTEA HepaRG cell culture assay. It is a marker of NR mediated metabolism.Data from the assay component LTEA_HepaRG_CYP2B6 was analyzed into 1 endpoint. This assay endpoint, LTEA_HepaRG_CYP2B6, was analyzed with bidirectional fitting relative to DMSO as the negative control and baseline of activity. Using a type of inducible reporter, measures of mRNA induction for gain or loss-of-signal activity can be used to understand regulation of transcription factor activity. To generalize the intended target to other relatable targets, this assay endpoint is annotated to the cyp intended target family, where the subfamily is xenobiotic metabolism.
A total of 1060 chemcials from the ToxCast library were tested in eight-point concentration-response experiments. Cell culture and cytotoxicity assays were conducted at Thermo Fisher Scientific's Custom Services facility (Madison, WI). A single lot of human HepaRG cells (Thermo Fisher Scientific, Frederick, MD) was used for the cell culture experiments. 96-well format collagen type I coated plates of human HepaRG cells were prepared using established methods. Briefly, cryopreserved HepaRG cells were thawed, plated at a density of approximately 100,000 cells/well in HepaRG Thaw, Plate, and General Purpose media (HPRG770, Thermo Fisher Scientific), and incubated for 48 hours. 0.5% DMSO was selected as vehicle control to balance the requisite need of DMSO in HepaRG cultures to maintain differentiation (for example, baseline metabolism, proportions of hepatocytes vs. cholangiocytes), while enabling further hepatic receptor pathway activation (for example, PXR and CAR) in response to chemical exposure. 48 hours after plating, the culture medium was replaced with HepaRG Serum-Free Incudtion Media. Cells were exposed to each test chemical in duplicate and maintained in CO2 incubators for another 48 hours. Chemical plates were thawed to room temperature and 200x concentrations of treatment groups were prepared. 8-point conentration-reponse curves were made with the highest exposure at 100 uM, followed by half-log dilutions, all in 0.5% DMSO. Each test plate contained variouse controls, induction positive controls (1mM phenobarbital), cytotoxicity positive controls ([…] aflatoxin B1), vehicle controls (0.5% DMSO), and total lysis controls (0.5% DMSO). Cell morphology images were taken using an Essen IncuCyte FLR automated microscope, with six 96-well plates imaged in about 24 minutes. Images were captured and exported and JPEG files. Spent culture media was transfered to black-well plates for the LDH assay, and remaining media was sorted at -80 C for later use. Cells were treated with RLT buffer and frozen until shipped for gene expression analysis. Total RNA was isolated from the cell suspension in 75 uL of Buffer RLT (Qiagen, Germantown, MD 20874) by Quintiles/Expression Analysis (Durham, NC) using a custom isolation procedure. Total RNA from each plate well was transferred to a preamplification plate. Fluidigm's 96.96 Dynamic ArrayTM (Fluidigm, Amsterdam, the Netherlands) technology was used for gene expression analyses by quantitative reverse transcription polymerase chain reaction (qRT-PCR, performed by Quintiles/Expression Analysis, Durham, NC)89. Standard TaqManTM Assays (Applied Biosystems/ThermoFisher Scientific, Foster City, CA) were used to assess the expression of 93 genes selected based on their selectivity and sensitivity to important hepatic receptors known to be modulated by environmental chemicals; importance in human hepatocyte functionality; and hepatotoxicity. […]
On to `CCCCCCCCCC[N+](C)(C)[O-]`, for which the concentration at half-maximal activity (AC50) is 34 µM (active).

Take `CCCCOC(=O)CCCCC(=O)OCCCC`: the call was inactive.

`c1ccc2occc2c1`: the AC50 is 5.44 µM (active).

As to `O=C(Oc1ccccc1)c1cccc(C(=O)Oc2ccccc2)c1`, the AC50 was 15.9 µM (active).

Turning to `O=C1CCCCC1`, the outcome was inactive.

As to `CCCCCCC(C=O)=Cc1ccccc1`, the AC50 is 15.9 µM (active).

Consider `CC(C)c1cccc(C(C)C)c1`, for which the molecule was classed as inactive.

With `CN(C)C(=O)NC1(c2ccccc2)CCN(CCC[C@]2(c3ccc(Cl)c(Cl)c3)CCCN(C(=O)c3ccccc3)C2)CC1`, the AC50 was 20 µM (active).

For `O=C(O)c1cccnc1`, the call was inactive.

Consider `Nc1nc(Cl)nc2c1ncn2[C@H]1C[C@H](O)[C@@H](CO)O1`, for which the AC50 was 1.22 µM (active).

Take `COc1ccc(C(=O)Nc2nc3ccccc3c(NCc3ccccc3)c2C#N)cc1`: the outcome was inactive.

On to `CC(=O)O`, for which the result was inactive.

For `CCCC[C@H]1CN(CC2CCOCC2)C(=O)OC12CCN(C1(C)CCN(C(=O)c3c(C)ncnc3C)CC1)CC2`, the call was inactive.

Consider `NC=O`, for which the molecule was classed as inactive.

As to `Nc1nc(=S)c2[nH]cnc2[nH]1`, the AC50 is 5.84 µM (active).

As for `C#CC(O)C(CC)CCCC` (stereo not given), the AC50 is 24.4 µM (active).

As for `CC(=O)OC1CC(C)OC(C)O1` (stereo not given), the molecule was classed as inactive.

As for `O=[Si]=O`, the AC50 is 0.099 µM (active).

For the molecule `CCCC(=O)O`, the molecule was classed as inactive.

For the molecule `CCCCCCCCCCCCCCOS(=O)(=O)O`, the AC50 was 85.6 µM (active).

For the molecule `Cc1cc(SC2=C(O)C[C@@](CCc3ccc(N)cc3)(C(C)C)OC2=O)c(C(C)(C)C)cc1CO`, the AC50 is 2.89 µM (active).

Take `NC1CCCCC1`: the result was inactive.

Take `CC(=O)S[C@H](C(=O)N[C@H]1Cc2ccccc2[C@H]2CCC[C@@H](C(=O)O)N2C1=O)C(C)C`: the outcome was inactive.

In the case of `CSc1ccc(Oc2ccc(S(N)(=O)=O)cc2CN(C)C)cc1C`, the AC50 is 12.1 µM (active).

As to `C/C=C/C=C/C(=O)O`, the result was inactive.

On to `Cc1cc(Cc2ccc(N)c(C)c2)ccc1N`, for which the AC50 is 0.823 µM (active).

As to `C=CCCCCCCCCCCCC`, the molecule was called inactive.

Turning to `CN(C)CCCN(C)CCCN(C)C`, the result was inactive.

As for `Oc1ccccc1O`, the molecule was classed as inactive.

For `Cc1occc(=O)c1O`, the molecule was called inactive.

Regarding `COc1ccc(OC(F)(F)F)cc1CN[C@H]1CCCN[C@H]1c1ccccc1`, the AC50 was 86.1 µM (active).

As for `N[C@@H](Cc1c[nH]c2ccccc12)C(=O)O`, the outcome was inactive.

As to `O=Cc1ccccc1C=O`, the AC50 is 23.3 µM (active).

With `OCC(O)CO`, the AC50 is 22.6 µM (active).

As to `O=C1NC(=O)C(c2ccccc2)(c2ccccc2)N1`, the AC50 was 1.18 µM (active).

Turning to `COC(=O)CCC(=O)OC`, the molecule was called inactive.

Consider `CC(C)NCC(O)c1ccc(O)c(O)c1` (stereo not given), for which the AC50 was 0.132 µM (active).

On to `CC(=O)O[C@]1(C(C)=O)CC[C@H]2[C@@H]3C=C(Cl)C4=CC(=O)[C@@H]5C[C@@H]5[C@]4(C)[C@H]3CC[C@@]21C`, for which the AC50 was 50 µM (active).

Turning to `CCCCCCCCCCCCCCCCO`, the AC50 is 13.1 µM (active).

As for `CC(N)=O`, the molecule was classed as inactive.

The values are drawn from PubChem BioAssay (EPA / NIEHS).
